Measured values from the supplement of paper PMC6555819.

tested on: VDR:RXRa (NR concentration 270 nM, RXRa partner concentration 90 nM); test: PBM binding z-score (relative to random genomic background probes); higher = stronger binding; sequences stand for … in GC…GCGATTGACAGCGTAGAATGAAGG
Experimental: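 Protein-binding microarray (Agilent 4x180K custom design, double-stranded 60-nt probes: 5' GC cap, 34-nt variable region, 24-nt constant primer region; full probe sequence given). Purified or IVT nuclear receptor:RXRα heterodimers (3:1 NR:RXRα, mostly 270:90 nM) or homodimers were incubated for 1 h in PBS with 2% milk and no ligand, then detected with Alexa488 antibodies. Fluorescence from o1-orientation probes (~5 replicates averaged) was converted to z-scores against 500 random hg19 background probes. Variable regions are seed direct-repeat (DR0–DR5) sites, all their single-nucleotide variants and half-site ablations.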

Sequence	PBM binding z-score
ACTAGTTGGTCAGCTGACGTCACACACAATTCGG	0.0123
ATATGTAGGTTAGCAGGGGTCATTCAGACTAGGC	6.33
ATCGAAAGGTCTACGAGGTGAGTATACACCGTTT	1.6
CCTAGTTGGTCAAGGGCACACACGCTATAGGTAC	0.813
CCTTACGTGTCACTGACAGGTTATAGCATTTGGA	0.871
CCTGCTAGGTGAATGGTCAGCTAAAGCAGCTCGC	-0.699
TCTTGTAGATCAATCGAGGTTAAGAAAGTGCGCT	1.75
TCAAGTAGGTTAGGGGCATTCAGAATGGCGTCGA	1.05
TCTTGTAGATCAAAGGTTCAGAAAGCCGAAGCCT	1.47
CCTCGCAGGACAACAGGAGGTCAGAGCTGCCAGA	1.42
TATTGTAGATCAATAGAGGTTAAGAAAGTGCGCT	1.91
CAAACTATGTCAAGGTCAAAGTCGGTTTGTGCCA	4.83
CCTGCTATGTCAATGGTCAGCTAAAGCAGCTCGC	-0.397
CCAGACAGGTGAGAAGCTAACTCAGCCTCGATTA	-0.228
GCTAGTTGGTAAGTAAAAGGTCACACACCGGTCG	3.82
CTCGAAAGGTCGTGCTCTGGTGAGTATACCAAAC	3.19
GCTACTGGGGCATCAGCAGGTTACCATAACTTAA	0.0562
ATCTCTAGGTAAAGATAGTTCAGTGCATGCAAAT	0.777
CGTCCAAGGTCAATACTAGGTCAGTGAAAGCATT	4.63
TCGATTAGGTTAGTCGGGGCATTCAGCCAACATA	2.14

Sequence	PBM binding z-score
CGAACTTGGTCATCCAGGACAGTGAATACATTGA	1.59
ATATGTAGGATAAGGGTCATTCAGGTTGGTTCGC	5.49
ATCTCTAGGTAACCATGTTCAGTGAATGCCGAAC	0.463
GCTAGGAGGACAAGGTCAGAGCTTTGTCCGTAGA	1.4
CCTTACTGGTCACGAGGTTATAGCACGACGAGCG	1.86
GGAACGAGGGCAAGTTGATAGCTGAGTTTGATGG	0.643
AATACAGGGTCATCGTAGTCCAGAGTACGCACAG	5.65
CGGCCTAGGTCAGGGCCAGTATAGGAGGAACGTT	0.12
CCGAGTAGGTTACGGGGCATTCAGGCAACGGTGA	0.208
TCATATAGGTAAATGCTAGGTGGAAGTCCGATCT	0.687
TCTCGGAGGACACGTAGGTCAGAGCTTTCCAGAG	1.13
TCATATAGGTAAAGGTGAAAATCGAACGATATGA	0.688
CCGACTGGGGCAAAGGTTACCATTCTCAGTACGA	1.43
TCAGACAGGTGAAGGTAACTCACGTACGCAGTCG	0.473
ATATGTAGGTTAGCTGGGGTCATACAGACTAGGC	6.08
TCTCAAAGTTCAAAGGTAACGTAAGTATCCACAC	4.93
TCTTGTAGATCAACAAGAGGTTAAGAAAGATCGA	1.08
CCGACTGGGGCAGAGGTTACCATACTCAGTACGA	0.52
CCGACTGGGGCGAGGTTACCATAACGCACAGCCA	0.364
CGAAAGAGGGCATGAGTTGATAGCAAATGCCGAT	1.22
